Measurements from PubChem BioAssay (EPA / NIEHS).
Several values for one entry are separate records, joined by “and”; a condition that tells them apart may be missing. Equal values may be shown once. A structure can be active in one record and inactive in another. Activity calls are given as the source filed them. The calls were made as follows: active = hit-call score of the fitted dose curve at least 0.9, where 1 is the maximum; inactive = score below 0.9.

Legend:
[1] = read-out: Interleukin-1 alpha (IL1a), IL1A (gene 3552); test: BSK_KF3CT_IL1a: BioMAP Diversity Plus: KF3CT Assay for Interleukin-1 alpha (IL1a) Biomarker Activity (AID 2283070); conditions: primary human keratinocytes with fibroblasts; actives raise or lower the signal
How it was run: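 Readout is IL-1a level by ELISA, compared bidirectionally with DMSO as baseline. Cells: human keratinocytes co-cultured with foreskin fibroblasts, harvested 24 h post-dose.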

[2] = read-out: TIMP metallopeptidase inhibitor 2 (TIMP2), TIMP2 (gene 7077); test: BSK_KF3CT_TIMP2: BioMAP Diversity Plus: KF3CT Assay for TIMP metallopeptidase inhibitor 2 (TIMP2) Biomarker Activity (AID 2283071); conditions: primary human keratinocytes with fibroblasts; actives raise or lower the signal
How it was run: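 Measurements come from ELISA detection of TIMP-2 at 24 hours in a dosed human keratinocyte and foreskin fibroblast co-culture. DMSO serves as negative control and baseline.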

[3] = read-out: Transforming growth factor beta 1 (TGFb1), TGFB1 (gene 7040); test: BSK_KF3CT_TGFb1: BioMAP Diversity Plus: KF3CT Assay for Transforming growth factor beta 1 (TGFb1) Biomarker Activity (AID 2283072); conditions: primary human keratinocytes with fibroblasts; actives raise or lower the signal
How it was run: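 TGF-b1 ELISA on a 24 h dosed co-culture of human keratinocytes and foreskin fibroblasts; cytotoxicity tracked in parallel cultures by SRB staining.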

[4] = read-out: C-C motif chemokine 2 (Homo sapiens) (UniProt P13500); test: BSK_KF3CT_MCP1: BioMAP Diversity Plus: KF3CT Assay for Monocyte Chemoattractant Protein 1 (MCP1/CCL2) Biomarker Activity (AID 2283073); conditions: primary human keratinocytes with fibroblasts; actives raise or lower the signal
How it was run: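 ELISA readout of MCP-1 after 24 h chemical dosing of a human skin primary co-culture of keratinocytes and foreskin fibroblasts. Activity was fitted in both directions against DMSO.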

[5] = read-out: Matrix Metallopeptidase 9 (MMP9), MMP9 (gene 4318); test: BSK_KF3CT_MMP9: BioMAP Diversity Plus: KF3CT Assay for Matrix Metallopeptidase 9 (MMP9) Biomarker Activity (AID 2283074); conditions: primary human keratinocytes with fibroblasts; actives raise or lower the signal;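 as to AC50: MMP9 protein level quantified by ELISA in the co-culture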
How it was run: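 Values come from bidirectional fitting relative to DMSO of MMP-9 levels, which were measured by ELISA. Measurements were taken 24 h after chemical dosing of a keratinocyte and foreskin fibroblast co-culture.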

CD40, CD40 (gene 958) [6] = test: BSK_LPS_CD40: BioMAP Diversity Plus: LPS Assay for CD40 Biomarker Activity (AID 2283076); conditions: primary human HUVEC with PBMC; actives raise or lower the signal
How it was run: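 Cells were dosed, incubated 24 h, then assayed for CD40 by ELISA. Gain or loss of signal was analysed relative to DMSO controls. The culture paired human umbilical vein endothelium with peripheral blood mononuclear cells.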

[7] = read-out: E-selectin (Homo sapiens) (UniProt P16581); test: BSK_LPS_Eselectin: BioMAP Diversity Plus: LPS Assay for Eselectin Biomarker Activity (AID 2283077); conditions: primary human HUVEC with PBMC; actives raise or lower the signal
How it was run: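 Primary human vascular co-culture (endothelium plus PBMC) was dosed with chemical, then E-selectin quantified by ELISA at 24 h. Endpoint values derive from bidirectional curve fitting relative to DMSO.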

[8] = BSK_LPS_SRB: Viability Assessment in the BioMAP Diversity Plus: LPS Assay (AID 2283079); conditions: primary human HUVEC with PBMC;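 also: total protein by sulforhodamine B absorbance as a cytotoxicity measure; measured one day after compound addition; fitted in both directions against DMSO so loss or gain of signal counts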
How it was run: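 Readout is SRB absorbance at 560 nm (0.1% stain, TCA-fixed parallel cultures) as a total-protein cytotoxicity measure. Cells: primary human umbilical vein endothelium plus peripheral blood mononuclear cells, 24 h after chemical exposure; DMSO served as baseline.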

[9] = read-out: Interleukin-1 alpha (IL1a), IL1A (gene 3552); test: BSK_LPS_IL1a: BioMAP Diversity Plus: LPS Assay for Interleukin-1 alpha (IL1a) Biomarker Activity (AID 2283080); conditions: primary human HUVEC with PBMC; actives raise or lower the signal
How it was run: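 ELISA read-out of IL-1 alpha from a human primary vascular co-culture (endothelium plus PBMC) under LPS, sampled 24 hours post-dosing. Activity was fitted in both directions relative to DMSO controls.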

[10] = read-out: Monocyte Chemoattractant Protein-1 (MCP1), CCL2 (gene 6347); test: BSK_LPS_MCP1: BioMAP Diversity Plus: LPS Assay for Monocyte Chemoattractant Protein-1 (MCP1) Biomarker Activity (AID 2283081); conditions: primary human HUVEC with PBMC; actives raise or lower the signal;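 as to AC50: secreted MCP-1 protein quantified by ELISA in culture supernatant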
How it was run: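 Human endothelial–PBMC co-cultures were dosed with chemical, then LPS-driven MCP-1 levels were quantified by ELISA at 24 h. Activity in either direction was fitted versus DMSO negative control.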

[11] = BSK_LPS_PGE2: BioMAP Diversity Plus: LPS Assay for Prostaglandin E2 (PGE2) Biomarker Activity (AID 2283082); conditions: primary human HUVEC with PBMC; actives raise or lower the signal;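 as to AC50: secreted prostaglandin E2 measured by ELISA in LPS-stimulated co-culture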
How it was run: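 Primary human endothelial cells and blood mononuclear cells, co-cultured with LPS, receive test chemical; PGE2 ELISA follows at 24 h, with SRB-stained parallel cultures flagging cytotoxicity.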

[12] = read-out: Macrophage colony-stimulating factor (MCSF), CSF1 (gene 1435); test: BSK_LPS_MCSF: BioMAP Diversity Plus: LPS Assay for Macrophage colony-stimulating factor (MCSF) Biomarker Activity (AID 2283083); conditions: primary human HUVEC with PBMC; actives raise or lower the signal
How it was run: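 ELISA readout of M-CSF after 24 h compound exposure in a human endothelial/PBMC co-culture. Activity, in either direction, is fitted relative to DMSO vehicle.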

[13] = read-out: Tissue Factor, F3 (gene 2152); test: BSK_LPS_TissueFactor: BioMAP Diversity Plus: LPS Assay for Tissue Factor Biomarker Activity (AID 2283084); conditions: primary human HUVEC with PBMC; actives raise or lower the signal
How it was run: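 ELISA signal for cell-surface Tissue Factor (CD142) was read 24 h after compound dosing of an LPS-stimulated human endothelial–PBMC primary co-culture. Gain or loss of signal was scored relative to DMSO.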

[14] = read-out: Tumor necrosis factor (Homo sapiens) (UniProt P01375); test: BSK_LPS_TNFa: BioMAP Diversity Plus: LPS Assay for Tumour Necrosis Factor alpha (TNFa) Biomarker Activity (AID 2283085); conditions: primary human HUVEC with PBMC; actives raise or lower the signal;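 as to AC50: TNFa protein level quantified by ELISA in the co-culture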
How it was run: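 ELISA-based TNFa endpoint in a human endothelial–PBMC co-culture sampled 24 h post-exposure. Curves were fitted in both directions using DMSO as baseline of activity.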

[15] = read-out: Vascular cell adhesion molecule 1 (VCAM1), VCAM1 (gene 7412); test: BSK_LPS_VCAM1: BioMAP Diversity Plus: LPS Assay for Vascular cell adhesion molecule 1 (VCAM1) Biomarker Activity (AID 2283086); conditions: primary human HUVEC with PBMC; actives raise or lower the signal
How it was run: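 Measured by ELISA: VCAM-1 in LPS-activated HUVEC/PBMC co-cultures 24 h after treatment. Values reflect bidirectional fitting with DMSO as baseline.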

CD38, CD38 (gene 952) = test: BSK_SAg_CD38: BioMAP Diversity Plus: SAg Assay for CD38 Biomarker Activity (AID 2283087); conditions: primary human HUVEC with PBMC; actives raise or lower the signal
How it was run: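 Measures CD38 on a human endothelial/PBMC co-culture driven by SEB and TSST-1, 24 h after compound exposure, using ELISA with fluorescence detection; DMSO defines baseline for bidirectional curve fitting.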

CD40, CD40 (gene 958) [16] = test: BSK_SAg_CD40: BioMAP Diversity Plus: SAg Assay for CD40 Biomarker Activity (AID 2283088); conditions: primary human HUVEC with PBMC; actives raise or lower the signal
How it was run: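 Compounds were dosed onto a human primary endothelial–PBMC co-culture, and after 24 h CD40 was quantified by ELISA using a fluorescence signal. Activity in either direction was fitted relative to DMSO.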

CD69, CD69 (gene 969) = test: BSK_SAg_CD69: BioMAP Diversity Plus: SAg Assay for CD69 Biomarker Activity (AID 2283089); conditions: primary human HUVEC with PBMC; actives raise or lower the signal;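 as to AC50: cell surface CD69 protein quantified by ELISA with fluorescence detection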
How it was run: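 Endothelial/PBMC co-culture; chemical added; 24 h incubation; CD69 ELISA with fluorescence detection; bidirectional fit vs DMSO.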

[17] = read-out: Interleukin-8 (IL8), CXCL8 (gene 3576); test: BSK_LPS_IL8: BioMAP Diversity Plus: LPS Assay for Interleukin-8 (IL8) Biomarker Activity (AID 2283078); conditions: primary human HUVEC with PBMC; actives raise or lower the signal
How it was run: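 Readout is IL-8 by ELISA, taken 24 h after compounds were added to LPS-stimulated endothelial/PBMC co-cultures. Both increases and decreases relative to DMSO control were scored through bidirectional fitting.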

[18] = read-out: urokinase plasminogen activator (uPA), PLAU (gene 5328); test: BSK_KF3CT_uPA: BioMAP Diversity Plus: KF3CT Assay for urokinase plasminogen activator (uPA) Biomarker Activity (AID 2283075); conditions: primary human keratinocytes with fibroblasts; actives raise or lower the signal
How it was run: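 Values derive from bidirectional fitting against DMSO controls. Keratinocyte/foreskin fibroblast co-cultures received chemical; 24 h later uPA was detected by ELISA, with SRB total-protein staining in parallel wells for overt cytotoxicity.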

Measured: AC50

E-selectin (Homo sapiens), sequence (P16581 whole entry, looked up): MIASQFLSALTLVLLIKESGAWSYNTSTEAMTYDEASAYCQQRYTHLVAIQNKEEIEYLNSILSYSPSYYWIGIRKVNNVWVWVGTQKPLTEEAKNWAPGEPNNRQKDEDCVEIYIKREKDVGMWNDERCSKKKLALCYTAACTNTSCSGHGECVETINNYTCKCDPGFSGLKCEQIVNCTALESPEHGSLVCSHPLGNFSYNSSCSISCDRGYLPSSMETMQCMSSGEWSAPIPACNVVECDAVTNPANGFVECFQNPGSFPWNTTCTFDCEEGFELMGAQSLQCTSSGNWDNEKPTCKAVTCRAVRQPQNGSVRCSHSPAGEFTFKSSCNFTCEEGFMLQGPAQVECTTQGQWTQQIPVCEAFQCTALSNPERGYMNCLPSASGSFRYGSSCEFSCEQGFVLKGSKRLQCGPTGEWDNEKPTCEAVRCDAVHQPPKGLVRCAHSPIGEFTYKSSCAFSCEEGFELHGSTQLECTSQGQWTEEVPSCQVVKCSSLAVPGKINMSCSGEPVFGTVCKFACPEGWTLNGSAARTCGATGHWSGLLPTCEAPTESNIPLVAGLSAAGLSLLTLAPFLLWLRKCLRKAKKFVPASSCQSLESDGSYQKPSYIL
Tumor necrosis factor (Homo sapiens), sequence (P01375 whole entry, looked up): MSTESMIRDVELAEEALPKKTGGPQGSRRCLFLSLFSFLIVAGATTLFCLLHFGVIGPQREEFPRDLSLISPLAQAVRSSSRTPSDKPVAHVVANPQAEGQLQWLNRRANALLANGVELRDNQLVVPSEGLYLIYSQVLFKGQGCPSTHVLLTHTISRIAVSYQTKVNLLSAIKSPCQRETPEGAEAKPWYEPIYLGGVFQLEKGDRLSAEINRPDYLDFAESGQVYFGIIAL

CCC(C)(CC)c1cc(NC(=O)c2c(OC)cccc2OC)on1
not listed: [17] | [18]
inactive: all other assays above

Oc1c(Cl)c(Cl)c(Cl)c(Cl)c1Cl
active: [2] 2.02 µM and 17.3 µM | [3] 15 µM | [4] 10.8 µM | [5] 6.97 µM and 6.46 µM | [7] 27.1 µM | [8] 15.1 µM and 26.4 µM | [9] 34.4 µM | [10] 2.92 µM and 30.4 µM | [11] 4.98 µM | [12] 10.2 µM and 25.5 µM | [13] 32.4 µM | [14] 20 µM | [15] 10.2 µM and 14.6 µM | CD38, CD38 (gene 952) 27.7 µM | CD40, CD40 (gene 958) [16] 10.2 µM and 24.1 µM | CD69, CD69 (gene 969) 10.2 µM and 19.8 µM
inactive: [3] | [4] | [7] | [9] | [11] | [13] | [14]

C[C@]12CCC(=O)C=C1CC[C@@H]1[C@@H]2CC[C@@]2(C)[C@H]1CC[C@]2(C)O
not listed: CD40, CD40 (gene 958) [6] | [18]
inactive: all other assays above

Cc1cc(-c2ccc(N)c(C)c2)ccc1N
active: [11] 7.16 µM
not listed: [1] | CD40, CD40 (gene 958) [6]
inactive: all other assays above

Cc1ccc(O)c(C)c1
active: [11] 3.27 µM | [15] 4.7 µM
not listed: [4] | CD40, CD40 (gene 958) [6]
inactive: all other assays above
